Assay outcomes from PubChem BioAssay.
PGC1a acetyl inh: lowers PGC1a acetylation signal in U2OS cells; AlphaScreen anti-acetyl-lysine; with virally co-expressed GCN5 acetyltransferase; actives 0.17% (n = 350,000); AID 651687; inhibition, % at 15.6 µM;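 active = every replicate shows inhibition of at least 40%; inconclusive = mean inhibition at least 40% but some replicate below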;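 also: 0% = neutral control wells and 100% = positive control wells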
PAX8 inh HTS: PAX8 transcriptional activity inhibition | RMG-I TPO-luciferase reporter, SteadyGlo, 24 h | inhibition, % at 12.6 µM | actives 1.2% (n = 360,000) | AID 652154;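 active = mean replicate inhibition at least 60% with every replicate also reaching 60%; inconclusive = only one of the two criteria is met; inactive = mean below 60% and not all replicates reaching 60%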;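 also: luciferase light reporting Pax8 driven TPO promoter activity; plate controls were median of neutral control wells for no effect and mitoxantrone controls for full effect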
EWS-Fli block: blocks EWS/Fli oncoprotein-driven transcription | A673 NR0B1-luciferase reporter, viability-normalised | inhibition, % at 12.6 µM | actives 0.67% (n = 350,000) | AID 651661;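 active = mean inhibition of at least 50% after viability correction, with every replicate also passing that limit; inconclusive = mean reaches 50% but only one of two replicates passes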;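 also: firefly luciferase signal divided by Alamar Blue viability fluorescence both relative to DMSO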
LGR2 antag: blocks bursicon-induced cAMP signaling via Drosophila LGR2 | actives 0.35% (n = 380,000) | HEK293 LGR2, CRE-luciferase, bursicon-stimulated, 4 h | inhibition, % at 9.99 µM;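 active = drop in luminescence signal, shown as inhibition above about 50% in the replicate tests, limit read from the data, passing the limit was not always enough; inconclusive = probably only some replicates passing the limit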;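 also: agonist challenge used bursicon conditioned medium at about half maximal strength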
SIRT5 inh: sirtuin-5 (human) deacylase inhibition; AID 652115; Q9NXA8; Purified SirT5, succinyl-peptide AMC, trypsin-coupled fluorescence; actives 1.1% (n = 330,000); inhibition, % at 15 µM; in the data active = inhibition above about 15%; inconclusive = no clear call, values can overlap the other calls
Target sequence (Q9NXA8 whole entry, looked up): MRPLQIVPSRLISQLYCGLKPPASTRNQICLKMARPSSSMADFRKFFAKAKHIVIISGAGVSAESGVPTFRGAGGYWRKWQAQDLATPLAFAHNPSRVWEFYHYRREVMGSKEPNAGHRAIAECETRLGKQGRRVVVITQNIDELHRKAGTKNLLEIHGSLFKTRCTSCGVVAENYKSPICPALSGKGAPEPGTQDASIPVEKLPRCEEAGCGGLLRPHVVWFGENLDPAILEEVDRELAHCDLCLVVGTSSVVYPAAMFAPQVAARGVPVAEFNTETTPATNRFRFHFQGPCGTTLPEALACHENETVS
Ecoli rRNA inh: inhibits bacterial ribosomal RNA function over humanized ribosomes. AID 720706. actives 1.6% (n = 350,000). GFP signal change (wild-type ribosome), % (no concentration beside the values). E. coli WT GFP vs humanized-ribosome RFP mutants, fluorescence, 24 h; active compounds read low; DMSO median 0, no signal -100;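 active = significant combined selectivity score with lowered wild-type GFP, culture density cut under 30%, mutant RFP and density less affected; inactive = any of these conditions unmet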
Starred values were filed as active, the others as inactive; u = inconclusive; x = no result shown. Hits are enriched below; roughly 3.4% of the tested compounds scored in any of these assays.

SMILES	PGC1a acetyl inh	PAX8 inh HTS	EWS-Fli block	LGR2 antag	SIRT5 inh	Ecoli rRNA inh
COc1cc(NC(=O)c2ccc([N+](=O)[O-])o2)ccc1NC(=O)c1cccs1	-39.4	59.1	0.9	17.7	0.5	-6.6
COc1ccc2[nH]c3c(=O)n(CCCCC(=O)NCCN4CCCC4)c(=S)[nH]c3c2c1	-4.8	x	1.3	0.9	-3.8	-28.9*
COc1ccc(NC(=O)Nc2ccc3c(c2)C(=O)N([C@@H](C)CO)C[C@H](C)[C@@H](CN(C)C(=O)Nc2ccc(F)cc2)OCCCC[C@H](C)O3)cc1	-11.5	12.8	4.5	12.8	17.3*	0.7
c1ccc(-c2nc(-c3cccs3)[nH]c2-c2ccccc2)cc1	-32.4	x	18.5	11.8	15.4*	10.2
C[C@@H]1CN([C@@H](C)CO)S(=O)(=O)c2ccc(C#CC(C)(C)O)cc2O[C@H]1CN(C)Cc1ccccc1	2.0	x	12.8	4.8	10.7	-14.8
CCCC#Cc1ccc([C@@H]2[C@@H](CO)N3C(=O)CN(C(=O)NCCC)C[C@H]23)cc1	-4.6	-4.7	1.2	14.2	0.1	-8.4
Cc1ccc(-n2nc(C)c(Sc3ccccc3[N+](=O)[O-])c2N)cc1	x	3.9	6.2	-20.9	-0.1	-42.1*
Cc1noc(C)c1NC(=O)Nc1cccc2c1O[C@H](CN(C)C(=O)Nc1ccc(F)cc1)[C@@H](C)CN([C@H](C)CO)C2=O	-0.2	x	-2.3	0.3	x	0.2
C[C@@H]1CCCCO[C@H](CN(C)Cc2ccc3c(c2)OCO3)[C@@H](C)CN([C@H](C)CO)C(=O)c2cc(NC(=O)C3CCCCC3)ccc2O1	x	6.3	-8.3	20.9	1.6	1.4
N=C1/C(=C\c2ccc(Br)o2)C(=O)N=C2SC(CC(=O)N3CCCCC3)=NN12	8.9	1.7	3.0	3.4	20.6*	5.8
COc1ccccc1-c1cn(CC[C@H]2CC[C@H](NC(=O)c3cnccn3)[C@H](CO)O2)nn1	6.0	x	x	1.8	3.2	-1.7
O=c1c2c([N+](=O)[O-])cc([N+](=O)[O-])cc2sn1Cc1ccccc1	x	5.6	40.5	-4.6	20.4*	-4.7
CC(=O)OCC(=O)[C@@]1(O)CC[C@H]2[C@@H]3C[C@H](C)C4=CC(=O)C=C[C@]4(C)[C@H]3[C@@H](O)C[C@@]21C	-16.2	4.0	-12.0	0.4	-0.4	-1.7
CC1=Nc2ccccc2N=C(NC(=O)CSC(=S)N2CCN(C)CC2)C1c1ccccc1 (stereo not given)	-4.9	6.3	-1.2	-23.7	0.0	-2.9
CNC[C@@H]1OCCCC[C@@H](C)Oc2ccc(NC(=O)CCC(F)(F)F)cc2C(=O)N([C@H](C)CO)C[C@H]1C	-2.0	-9.1	-2.4	-38.1	x	6.3
CC(C)CC#Cc1ccc2c(c1)O[C@@H](CN(C)Cc1ccc3c(c1)OCO3)[C@H](C)CN([C@H](C)CO)S2(=O)=O	53.4*	x	u	x	u	2.5
COc1ccc(S(=O)(=O)N(C)C[C@H]2Oc3cc(C#CC4CCCC4)ccc3S(=O)(=O)N([C@H](C)CO)C[C@@H]2C)cc1	14.2	43.9	14.9	9.3	15.1*	2.5
C[C@H]1CCCCO[C@H](CN(C)Cc2ccccc2)[C@@H](C)CN([C@@H](C)CO)C(=O)c2cc(NS(=O)(=O)c3ccccc3)ccc2O1	9.7	0.5	-4.0	9.2	-2.3	-2.0
CC1(C)CC2CC(C)(CN2S(=O)(=O)c2ccc(C(=O)Nc3ccc(Cl)c(S(=O)(=O)N4CCOCC4)c3)cc2)C1 (stereo not given)	-14.1	x	x	x	x	x
Cc1ccc(S(=O)(=O)N(C)C[C@@H]2OCCCC[C@H](C)Oc3ccc(NS(=O)(=O)c4ccc(Cl)cc4)cc3C(=O)N([C@H](C)CO)C[C@H]2C)cc1	-14.3	81.4*	2.8	5.1	20.7*	1.7
CN(C)c1ccc2c(c1)[C@@H]1C[C@H](CC(=O)NCc3ccc(Oc4ccccc4)cc3)O[C@@H](CO)[C@@H]1O2	-6.0	48.9	37.7	x	7.7	-6.9
NS(=O)(=O)c1cccc(NC(=O)CSc2nc3ccc(Cl)cc3[nH]2)c1	-2.0	3.6	-7.0	4.1	-0.4	-37.3*
Cc1ccc(-c2nnn(CC(=O)N(Cc3ccco3)C(C(=O)NC(C)(C)C)c3ccc(C)o3)n2)o1 (stereo not given)	-36.1	40.1	13.5	-12.5	18.2*	-16.1
C[C@@H]1CN([C@H](C)CO)C(=O)Cc2cc(N(C)C)ccc2O[C@H]1CN(C)Cc1ccc(C(=O)O)cc1	1.7	-4.6	-4.9	-13.8	x	5.1
COc1ccccc1-c1ccc2c(c1)O[C@H](CN(C)S(=O)(=O)c1ccccc1)[C@@H](C)CN([C@@H](C)CO)S2(=O)=O	-8.3	27.8	7.2	6.8	19.7*	-3.5
SMILES	PGC1a acetyl inh	PAX8 inh HTS	EWS-Fli block	LGR2 antag	SIRT5 inh	Ecoli rRNA inh
O=C(C[C@H]1C=C[C@@H](NC(=O)C2CCOCC2)[C@H](CO)O1)NCc1ccccc1Cl	x	x	1.6	-1.7	-6.2	-5.5
C[C@H]1CN([C@@H](C)CO)C(=O)c2cc(Br)cnc2O[C@@H]1CN(C)C(=O)c1ccccn1	-2.3	-6.0	5.1	1.8	-0.5	1.7
O=C(c1ccc(-c2ccc([N+](=O)[O-])cc2)o1)N1CCCCC1	-3.6	-184.5	-17.9	-25.8	-4.3	3.0
CC(C)C#Cc1ccc2c(c1)O[C@H](CN(C)C(=O)NC(C)C)[C@@H](C)CN([C@@H](C)CO)S2(=O)=O	-10.8	0.6	17.1	-1.3	x	-6.8
O=C(NC1CCCCC1)N[C@@H]1CC[C@H](CCNS(=O)(=O)c2ccc(F)cc2)O[C@@H]1CO	-6.7	-7.1	3.3	-8.2	1.7	-1.1
O=C(N/N=C/c1ccco1)c1cccc([N+](=O)[O-])c1	x	-15.3	-6.5	x	-1.0	-1.3
CCCCCCN(C(=O)CCCCCN1C(=O)NC(c2ccc(-c3ccccc3)cc2)C(C(=O)OCc2ccccc2)=C1C)C(C(=O)NCCCC)c1ccc(OCC(=O)OC)c(C(=O)OC)c1 (stereo not given)	x	18.7	6.1	6.5	x	12.7
COc1ccc(NC(=O)N(C)C[C@@H]2Oc3ccc(NC(=O)C4CCCCC4)cc3C(=O)N([C@H](C)CO)C[C@@H]2C)cc1	3.5	x	-14.9	8.9	-1.0	-0.4
COc1ccc(C(=O)NNC(=O)c2cccc(F)c2)cc1	x	1.3	-6.0	-7.3	-3.1	-23.2*
CCCCN1C=CC(=C2C(=O)c3ccccc3C2=O)C=C1	0.0	82.1*	79.9*	x	-4.4	-4.3
CC1Sc2ccc(S(=O)(=O)NCCc3ccccc3)cc2NC1=O (stereo not given)	4.4	2.0	x	9.5	-0.9	-30.6
O=C1NC[C@H](CCCCN2C[C@H](Cc3ccc(O)cc3)N(CCC3CCCCC3)C(=O)C2=O)N(CCc2ccc(O)cc2)C1=O	x	3.9	-1.5	-2.1	1.5	-24.6*
O=C(Cc1cccc(NC(=O)C2CCCN(C(=O)C3CCCC3)C2)c1)Nc1cccc(C(=O)N2CCOCC2)c1 (stereo not given)	-4.8	5.4	0.7	1.1	19.1*	-3.2
O=C(NCCCCc1ccccc1)c1cccc(NC(=O)c2ccccc2)c1	-10.6	-9.9	-4.9	38.8	-6.5	-5.4
COC(=O)C1=C(C)N(Cc2cccc(C(F)(F)F)c2)C(=NCc2ccc(OC)cc2)NC1c1cccc(C(F)(F)F)c1 (stereo not given)	x	77.0*	49.9	11.2	-1.9	-44.6
CO[C@@H]1CN(C)C(=O)c2cc(NC(=O)c3nc4ccccc4s3)ccc2OC[C@H](C)NC[C@H]1C	-6.0	84.4*	-21.9	-8.0	x	-4.4
